Experiment [1] in a line: inhibitors of TNFa-induced NFkB p65 translocation, primary screen, imaging, HUVEC, MLSMR starter and 10KST1 sets (AID 438;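 active means inhibition above 20% together with a positive visual image hit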;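 further: compound added about 3h40 before a 20 min TNFalpha stimulation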;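 on inhibition: signal is the nuclear over cytoplasmic p65 intensity ratio per well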). To be noted: HUVEC TNFa-induced p65 nuclear translocation; cell count: measured here: nuclei count (cytotoxicity indicator), at 2.08 µM; inhibition: at 2 µM, stronger effect = higher value, 0% TNFa-plus-vehicle, 100% no-TNFa wells.
Experiment [2] in a line: inhibitors of mutant huntingtin aggregation, primary screen, imaging, exon1htt(103Q)mCFP cells, high-content imaging (AID 483;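 active means visual image review flags a hit and inhibition of aggregation exceeds 20%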;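 further: compound exposure lasted 3 days before fixation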;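 on nuclei count: percent of the per-plate median nuclei count of sample wells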). The settings on record: exon1htt(103Q)mCFP cell line, aggregate imaging, at 2 µM; inhibition of aggregation: stronger effect = higher value; nuclei count: measured here: cell count, toxicity.
Experiment [3] is described as follows: inhibitors of E-selectin induction by TNFa, primary screen, imaging, HUVEC, immunofluorescence, MLSMR starter and 10KST1 sets (AID 487;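 active means visually confirmed hit in the image check and inhibition above 20%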;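 on inhibition: signal is fraction of cell area covered by stained E-selectin grains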;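 on nuclei count: 100% = median nuclei count of all wells on the same plate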). To be noted: HUVEC TNFalpha-induced E-selectin immunofluorescence imaging, at 2 µM; inhibition: stronger effect = higher value; nuclei count: measured here: cell number, toxicity.
Experiment [4] deals with Voltage-gated potassium channel subunit beta-2 (Rattus norvegicus) (UniProt P62483). As to the kind of experiment: KvBeta enzyme negative modulators, primary screen, biochemical, NADPH fluorescence (AID 622;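 active means fluorescence slope higher than the sample average by over 3 SD, cut at about -0.22 in these data, passing the limit was not always enough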;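 further: slope of raw intensity against log time taken from 70 to 1610 s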). The settings on record: recombinant KvBeta, 4-cyanobenzaldehyde reduction, at 10 µM, stronger effect = higher value.
The target is the same in experiment [5]. The experiment can be described thus: KvBeta positive modulators, primary screen, biochemical, NADPH fluorescence (AID 623).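 Further: fluorescence intensity change per second fitted from 20 to 320 s.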 The settings on record: Recombinant KvBeta, NADPH fluorescence decrease slope, 10 min; at 10 µM; stronger effect = lower value.
Experiment [6] addresses Alpha-2C adrenergic receptor (Homo sapiens) (UniProt P18825). As to the kind of experiment: modulators of alpha2C/GIRK thallium flux, primary screen, cell-based, HEK293 alpha2C/GIRK1/2 (AID 624;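 active means fluorescence slope after compound addition differing from the mean of all screened samples at 99.7% confidence, in either direction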;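 further: slope of fluorescence ratio to pre-addition baseline per second over 15 to 24 s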). The settings on record: thallium flux BTC fluorescence, at 10 µM, actives lie on both sides.
A short description of experiment [7]: inhibitors of Sendai virus-induced IRF3 signaling, primary screen, TLR/RLR signaling modifier project, cell-based, Sendai virus stimulus, luciferase, 10K MLSCN set (AID 602276;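 active means inhibition at or above 50% at 10 µM; inactive means inhibition below 50%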;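 further: firefly luciferase from ISG56 promoter only with Renilla not read in this screen; 0% = Sendai virus plus DMSO and 100% = medium plus DMSO without virus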). To be noted: HEK293 RL24 IRF3 luciferase reporter, at 10 µM, stronger effect = higher value. In general terms: In a reporter assay the amount or activity of a reporter protein is the signal.
The nature of experiment [8]: inhibitors of poly I:C-induced TLR3 signaling, primary screen, cell-based, poly I:C stimulus, luciferase, 10K MLSCN set (AID 602277;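 active means inhibition of the reporter signal at or above 50%; inactive means inhibition below 50%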). The settings on record: HEK293-TLR3 RL24 IRF3 luciferase reporter, at 10 µM, stronger effect = higher value.

A word on the inhibition: it is the drop in the measured response relative to a control, in per cent.

Calls of active or inactive are those of the source.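 How the source made its calls, unless noted: active means NADPH fluorescence slope more negative than the mean of all samples by about 3 SD, 99.7% confidence; inactive means the rest.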

Voltage-gated potassium channel subunit beta-2 (Rattus norvegicus), sequence (P62483 whole entry, looked up): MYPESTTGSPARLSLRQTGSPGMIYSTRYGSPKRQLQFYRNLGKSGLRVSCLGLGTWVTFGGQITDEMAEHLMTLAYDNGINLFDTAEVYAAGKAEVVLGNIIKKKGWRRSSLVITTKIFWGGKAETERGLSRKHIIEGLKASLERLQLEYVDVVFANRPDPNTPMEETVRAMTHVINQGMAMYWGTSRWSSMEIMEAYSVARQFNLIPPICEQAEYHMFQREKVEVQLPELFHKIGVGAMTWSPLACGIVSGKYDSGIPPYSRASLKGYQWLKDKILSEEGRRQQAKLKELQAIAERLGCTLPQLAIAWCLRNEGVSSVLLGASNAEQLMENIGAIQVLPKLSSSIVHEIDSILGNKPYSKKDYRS
Alpha-2C adrenergic receptor (Homo sapiens), sequence (P18825 whole entry, looked up): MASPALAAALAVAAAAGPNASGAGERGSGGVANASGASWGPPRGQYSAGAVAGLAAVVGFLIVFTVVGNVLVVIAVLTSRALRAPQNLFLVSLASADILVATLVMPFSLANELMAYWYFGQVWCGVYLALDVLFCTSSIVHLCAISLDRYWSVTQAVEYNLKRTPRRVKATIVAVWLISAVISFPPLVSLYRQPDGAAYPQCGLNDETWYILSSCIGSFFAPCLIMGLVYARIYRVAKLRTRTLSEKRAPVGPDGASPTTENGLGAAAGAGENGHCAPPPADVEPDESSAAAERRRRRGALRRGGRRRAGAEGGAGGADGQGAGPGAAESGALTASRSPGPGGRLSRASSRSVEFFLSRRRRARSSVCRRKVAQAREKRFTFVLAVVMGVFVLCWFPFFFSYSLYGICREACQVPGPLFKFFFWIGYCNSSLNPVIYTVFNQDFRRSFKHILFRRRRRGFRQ

`CCCCOc1ccc(C2C3CN(C(=O)OCC)CC=C3C(C#N)=C(N)C2(C#N)C#N)cc1OC` (centres undefined): the cell count in experiment [1] amounted to 645. For the same molecule, the inhibition in experiment [1] was -26.7% (inactive); in experiment [3] it was -44.7% (inactive); in experiment [7], 14.6% (inactive); in experiment [8] it was 19.7% (inactive). Also, in experiment [2], the inhibition of aggregation was -9.8% (inactive). Moreover, the nuclei count was determined as 106% in experiment [2] and 115% in experiment [3]. The fluorescence slope in experiment [4] is -0.476 (inactive). Also, the NADPH fluorescence slope in experiment [5] was -2.9e-05 (inactive). Also, the slope in experiment [6] was 0.0065 (inactive).
`CN(Cc1ccccc1)Cc1nc2c(c(=O)n(C)c(=O)n2C)n1Cc1ccc(Cl)cc1`: the cell count in experiment [1] worked out at 346. Further, the inhibition is -7.7% (inactive) in experiment [1], -32.1% (inactive) in experiment [3], -1.93% (inactive) in experiment [7] and 2.58% (inactive) in experiment [8]. For the same molecule, the inhibition of aggregation in experiment [2] was 22.2% (inactive). For the same molecule, the values for the nuclei count in experiment [2] and in experiment [3] were 72.4% and 161%, respectively. Besides, the fluorescence slope in experiment [4] was -0.612 (inactive). Besides, the NADPH fluorescence slope in experiment [5] was -1.8e-05 (inactive). In addition, the slope in experiment [6] is 0.00317 (inactive).
As to `O=C(CSc1nc2ccccc2o1)Nc1ccccc1`, in experiment [1], the cell count was determined as 728. Moreover, the inhibition in experiment [1] is 11.1% (inactive); in experiment [3] it was -10.4% (inactive); in experiment [7] it was -21.3% (inactive); in experiment [8] it was -87.6% (inactive). Besides, the inhibition of aggregation in experiment [2] is 0.9% (inactive). Also, the nuclei count in experiment [2] turned out to be 100%; in experiment [3], 106%. In addition, in experiment [4], the fluorescence slope is -0.285 (inactive). Besides, the NADPH fluorescence slope in experiment [5] is -8e-06 (inactive). Also, the slope in experiment [6] was 0.00667 (inactive).
With `CCCCOc1ccc(N(CC(=O)NC2CCCC2)C(=O)CCC(=O)Nc2ccccn2)cc1`, the cell count in experiment [1] was found to be 582. The inhibition in experiment [1] is -1.5% (inactive); in experiment [3], -7.6% (inactive); in experiment [7], 15.8% (inactive); in experiment [8], 28.8% (inactive). Moreover, in experiment [2], the inhibition of aggregation is -1.9% (inactive). Moreover, the results for the nuclei count in experiment [2] and in experiment [3] were 94% and 101%, respectively. In experiment [4], the fluorescence slope was -0.416 (inactive). Further, the NADPH fluorescence slope in experiment [5] was 1.8e-06 (inactive). The slope in experiment [6] was 0.00642 (inactive).
Take `Cc1nn(Cc2ccc(C(=O)NC3CCCCC3)o2)c(C)c1Br`: the cell count in experiment [1] amounted to 463. Further, the inhibition is -0.6% (inactive) in experiment [1], -30.6% (inactive) in experiment [3], 7.39% (inactive) in experiment [7] and 11.6% (inactive) in experiment [8]. Moreover, the inhibition of aggregation in experiment [2] was 24.1% (inactive). Moreover, the nuclei count in experiment [2] was 72.2%; in experiment [3] it was 108%. Also, the fluorescence slope in experiment [4] is -0.395 (inactive). In addition, the NADPH fluorescence slope in experiment [5] was -3.4e-05 (inactive). The slope in experiment [6] is 0.00387 (inactive).
In the case of `Cn1cccc1Cc1nnc(SCC(=O)NCc2ccc(F)cc2)n1-c1ccc(F)cc1`, the cell count in experiment [1] came out at 767. For the same molecule, the inhibition in experiment [1] was -7.4% (inactive); in experiment [3], -56.2% (inactive); in experiment [7] it was -4.39% (inactive); in experiment [8], 9.66% (inactive). Moreover, in experiment [2], the inhibition of aggregation is 20% (inactive). In addition, the results for the nuclei count in experiment [2] and in experiment [3] were 139% and 116%, respectively. Also, the fluorescence slope in experiment [4] is -0.579 (inactive). In addition, the NADPH fluorescence slope in experiment [5] is 8.6e-06 (inactive). For the same molecule, the slope in experiment [6] was 0.00663 (inactive).
Turning to `c1coc(CN2CN=C(Nc3nc4ccccc4s3)NC2)c1`, the cell count in experiment [1] came to 604. For the same molecule, the inhibition in experiment [1] was -1.5% (inactive); in experiment [3] it was 13.3% (inactive); in experiment [7], -12.9% (inactive); in experiment [8], -7.25% (inactive). For the same molecule, the inhibition of aggregation in experiment [2] is -13.8% (inactive). For the same molecule, the values for the nuclei count in experiment [2] and in experiment [3] were 106% and 109%, respectively. In experiment [4], the fluorescence slope is -0.357 (inactive). Also, the NADPH fluorescence slope in experiment [5] was -2.5e-05 (inactive). The slope in experiment [6] is 0.00455 (inactive).
With `COc1ccccc1OCCOCCn1cnc2ccccc2c1=O`, the cell count in experiment [1] is 561. In addition, the inhibition was -2.8% (inactive) in experiment [1], 2.6% (inactive) in experiment [3], 10.3% (inactive) in experiment [7] and 12.5% (inactive) in experiment [8]. Besides, the inhibition of aggregation in experiment [2] is 24.9% (inactive). The nuclei count in experiment [2] was found to be 79.3%; in experiment [3], 94.4%. Further, the fluorescence slope in experiment [4] was -0.488 (inactive). Also, the NADPH fluorescence slope in experiment [5] is -4.9e-05 (inactive). Moreover, the slope in experiment [6] is 0.00575 (inactive).
With `COc1ccccc1C(=O)OCn1nnc2ccccc2c1=O`, the cell count in experiment [1] is 714. In addition, the inhibition is -21.1% (inactive) in experiment [1], -15.2% (inactive) in experiment [3], 12.3% (inactive) in experiment [7] and 22.5% (inactive) in experiment [8]. Moreover, in experiment [2], the inhibition of aggregation is 6.6% (inactive). Moreover, the values for the nuclei count in experiment [2] and in experiment [3] were 103% and 106%, respectively. In addition, in experiment [4], the fluorescence slope was -0.421 (inactive). In experiment [5], the NADPH fluorescence slope was -4e-05 (inactive). The slope in experiment [6] was 0.00465 (inactive).
For the molecule `S=c1[nH]nc(Cc2ccccc2)n1Cc1ccco1`, the cell count in experiment [1] was found to be 769. In addition, the inhibition in experiment [1] is -8% (inactive); in experiment [3], -2.6% (inactive); in experiment [7], 5.02% (inactive); in experiment [8], 9.76% (inactive). For the same molecule, the inhibition of aggregation in experiment [2] is 3% (inactive). Besides, the nuclei count in experiment [2] came out at 101%; in experiment [3], 102%. The fluorescence slope in experiment [4] is -0.499 (inactive). Moreover, the NADPH fluorescence slope in experiment [5] was -7e-05 (inactive). Also, the slope in experiment [6] was 0.00544 (inactive).
Turning to `COC(=O)CSC1=NS(=O)(=O)c2ccccc21`, the cell count in experiment [1] came to 340. For the same molecule, the inhibition in experiment [1] is 1.2% (inactive); in experiment [3], 45.9% (inactive); in experiment [7], 20.5% (inactive); in experiment [8] it was 21.4% (inactive). Also, the inhibition of aggregation in experiment [2] was 19.6% (inactive). Moreover, the nuclei count in experiment [2] worked out at 91.3%; in experiment [3], 113%. Moreover, the fluorescence slope in experiment [4] was -0.5 (inactive). Moreover, the NADPH fluorescence slope in experiment [5] was -3.6e-05 (inactive). In addition, in experiment [6], the slope was 0.00571 (inactive).
Consider `Cc1cc(N=Cc2cc(Br)ccc2O)no1`, for which the cell count in experiment [1] is 330. Further, the inhibition in experiment [1] was -6.7% (inactive); in experiment [3], -147% (inactive); in experiment [7], 15.6% (inactive); in experiment [8], 15.7% (inactive). Also, in experiment [2], the inhibition of aggregation is -17.3% (inactive). Further, the nuclei count in experiment [2] is 106%; in experiment [3], 121%. Moreover, in experiment [4], the fluorescence slope was -0.311 (inactive). For the same molecule, in experiment [5], the NADPH fluorescence slope is -3.4e-05 (inactive). In addition, the slope in experiment [6] is 0.00663 (inactive).
`O=C1C(c2ccncc2)=C(O)c2ccccc21`: the cell count in experiment [1] stood at 302. For the same molecule, the inhibition in experiment [1] is -8.6% (inactive); in experiment [3], 0.7% (inactive); in experiment [7], 4.51% (inactive); in experiment [8], -0.387% (inactive). Also, the inhibition of aggregation in experiment [2] is 1.9% (inactive). The results for the nuclei count in experiment [2] and in experiment [3] were 73% and 91.1%, respectively. The fluorescence slope in experiment [4] was -0.333 (inactive). For the same molecule, in experiment [5], the NADPH fluorescence slope is -1.1e-05 (inactive). For the same molecule, the slope in experiment [6] is 0.00364 (inactive).
For `Cc1ccc(C)c(N(CC(=O)NCc2ccco2)C(=O)CCC(=O)Nc2ccccn2)c1`, the cell count in experiment [1] was 423. Moreover, the inhibition in experiment [1] is 5.1% (inactive); in experiment [3] it was -41% (inactive); in experiment [7], 15.1% (inactive); in experiment [8], 30.2% (inactive). The inhibition of aggregation in experiment [2] is -7.8% (inactive). Also, the nuclei count in experiment [2] worked out at 114%; in experiment [3] it was 105%. Moreover, the fluorescence slope in experiment [4] was -0.608 (inactive). Besides, the NADPH fluorescence slope in experiment [5] was -1.8e-05 (inactive). Besides, in experiment [6], the slope is 0.00608 (inactive).

The record behind these values is PubChem BioAssay.
